“And” between values parts separate entries of the source, which are not always exact repeats. Equal entries are not always repeated. Results filed as inconclusive are left out. A structure can be active in one record and inactive in another. The source made the active and inactive calls. Unless noted, calls follow the shape of the dose curve; as a rule, active = well fitted inhibition curve with a large enough effect; inconclusive = small, poorly fitted or top-dose-only effect; inactive = flat fitted curve, though single readings scatter. Non-standard residues stand in square brackets, D forms with d. Residues, ends and D or L forms follow the SMILES beside them. Peptide text beside a SMILES is read from it. *: point of attachment. Sta = CC(C)C[C@H](N)[C@@H](O)CC(=O)O; Isovaleryl = CC(C)CC(=O)*
test system: not listed separately; assay: qHTS assay for small molecule antagonists of retinoid X receptor alpha signaling (AID 588546; active = well fitted inhibition curve with a large enough effect in the signal ratio, with a control signal flat, not every such curve was filed as active; the % refers to the signal ratio;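 also: cells stimulated with 9-cis-retinoic acid as agonist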); conditions: HEK293T RXRa-UAS-bla, beta-lactamase ratio, antagonist mode; measured here: W530 green channel, cytotoxicity proxy
Summary of the method: (§1)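 Beta-lactamase reporter inhibition, read as CCF4 fluorescence ratio (ex 405, em 460/530 nm) after 2 h at RT. HEK293T UAS-bla cells, 2500/well, were stimulated with 9-cis-RA at 500 or 100 nM final alongside test compound for 18 h at 37 C.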
% is scaled to controls: 0 for no effect and ±100 for the full control effect.

Structure (SMILES) | max response
Nc1ccc(S(N)(=O)=O)cc1 | -7.58%
CS(=O)(=O)OCCCCOS(C)(=O)=O | 2.17% and -2.42%
Cc1cc(O)c2c(c1)C(=O)c1cc(O)cc(O)c1C2=O | 1.07%
CCc1nc(N)nc(N)c1-c1ccc(Cl)cc1 | 8.81%
COc1cc(OC)c(C(=O)CCCN2CCCC2)c(OC)c1 | -15.1%
CNC[C@H](O)c1ccc(O)c(O)c1 | -9.39%
CN(C)c1ccc2nc3ccc(=[N+](C)C)cc-3sc2c1 | -22.9%
COC(=O)[C@H](Cc1ccccc1)NC(=O)[C@@H](N)CC(=O)O (H-Asp-Phe-OMe) | 2.63% and 8.92%
CCCc1cc(=O)[nH]c(=S)[nH]1 | 2.58% and 1.92%
c1ccc2[nH]c(-c3cscn3)nc2c1 | -4.89% and -3.75%
CC1(C)NC(=O)N(c2ccc([N+](=O)[O-])c(C(F)(F)F)c2)C1=O | -4.34%
Nc1nc(Cl)nc2c1ncn2[C@H]1C[C@H](O)[C@@H](CO)O1 | 5.76%
Cc1ccc(C)c(OCCCC(C)(C)C(=O)O)c1 | 4.23% and -4.48%
COc1c2occc2cc2ccc(=O)oc12 | 0.567% and -6.27%
CCCCC(CC)COC(=O)C(C#N)=C(c1ccccc1)c1ccccc1 (configuration not stated) | -18.7%

biological target: Retinoic acid receptor RXR-alpha (Homo sapiens) (UniProt P19793); assay: as above; conditions: HEK293T RXRa-UAS-bla, beta-lactamase ratio, antagonist mode
Summary of the method: as §1

Chain of Retinoic acid receptor RXR-alpha (Homo sapiens) (P19793 whole entry, looked up): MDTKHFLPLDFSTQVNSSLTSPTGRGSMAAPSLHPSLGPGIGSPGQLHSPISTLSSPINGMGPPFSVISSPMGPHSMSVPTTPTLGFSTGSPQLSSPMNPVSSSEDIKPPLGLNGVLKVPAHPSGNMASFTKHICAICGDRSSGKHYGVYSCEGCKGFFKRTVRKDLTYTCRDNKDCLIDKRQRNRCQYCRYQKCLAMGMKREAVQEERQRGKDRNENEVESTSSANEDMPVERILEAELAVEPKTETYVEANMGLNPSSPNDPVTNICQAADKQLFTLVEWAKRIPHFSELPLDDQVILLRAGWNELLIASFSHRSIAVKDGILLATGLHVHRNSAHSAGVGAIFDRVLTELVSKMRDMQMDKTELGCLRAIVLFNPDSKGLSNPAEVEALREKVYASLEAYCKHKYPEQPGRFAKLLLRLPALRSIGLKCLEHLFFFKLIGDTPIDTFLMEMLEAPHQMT

Structure (SMILES) | max response
Nc1ccc(S(N)(=O)=O)cc1 | 9.55% (inactive)
CS(=O)(=O)OCCCCOS(C)(=O)=O | 8.02% (inactive) and 2.56% (inactive)
Cc1cc(O)c2c(c1)C(=O)c1cc(O)cc(O)c1C2=O | -11.8% (inactive)
CCc1nc(N)nc(N)c1-c1ccc(Cl)cc1 | -13% (inactive)
COc1cc(OC)c(C(=O)CCCN2CCCC2)c(OC)c1 | -23.6% (inactive)
CNC[C@H](O)c1ccc(O)c(O)c1 | -4.11% (inactive)
CN(C)c1ccc2nc3ccc(=[N+](C)C)cc-3sc2c1 | -3.23% (inactive)
COC(=O)[C@H](Cc1ccccc1)NC(=O)[C@@H](N)CC(=O)O (H-Asp-Phe-OMe) | 1.69% (inactive) and -7.67% (inactive)
CCCc1cc(=O)[nH]c(=S)[nH]1 | 3.88% (inactive) and 3.79% (inactive)
c1ccc2[nH]c(-c3cscn3)nc2c1 | 14% (inactive) and 3.02% (inactive)
CC1(C)NC(=O)N(c2ccc([N+](=O)[O-])c(C(F)(F)F)c2)C1=O | 1.48% (inactive)
Nc1nc(Cl)nc2c1ncn2[C@H]1C[C@H](O)[C@@H](CO)O1 | -2.35% (inactive)
Cc1ccc(C)c(OCCCC(C)(C)C(=O)O)c1 | 1.18% (inactive) and -8.41% (inactive)
COc1c2occc2cc2ccc(=O)oc12 | 1.26% (inactive) and 12.5% (inactive)
CCCCC(CC)COC(=O)C(C#N)=C(c1ccccc1)c1ccccc1 (configuration not stated) | -7.69% (inactive)

biological target: Thyroid hormone receptor beta (Homo sapiens) (UniProt P10828); assay: qHTS assay for small molecule antagonists of thyroid hormone receptor beta signaling (AID 588547; active = well fitted inhibition curve with a large enough effect in the signal ratio, with a control signal flat, not every such curve was filed as active; the % refers to the signal ratio;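 also: cells stimulated with 0.4 nM T3 agonist during compound exposure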); conditions: TR-UAS-bla HEK293, beta-lactamase ratio, antagonist mode, 18 h
Summary of the method: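 TR-UAS-bla GripTite HEK293 cells in 2% charcoal/dextran FBS medium were preincubated 4 h at 37 C, given compound (0.59 nM to 92 uM) plus 0.4 nM T3 (final) for 18 h, then CCF4 for 2 h at RT; Hill fit gave IC50.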

Chain of Thyroid hormone receptor beta (Homo sapiens) (P10828 whole entry, looked up): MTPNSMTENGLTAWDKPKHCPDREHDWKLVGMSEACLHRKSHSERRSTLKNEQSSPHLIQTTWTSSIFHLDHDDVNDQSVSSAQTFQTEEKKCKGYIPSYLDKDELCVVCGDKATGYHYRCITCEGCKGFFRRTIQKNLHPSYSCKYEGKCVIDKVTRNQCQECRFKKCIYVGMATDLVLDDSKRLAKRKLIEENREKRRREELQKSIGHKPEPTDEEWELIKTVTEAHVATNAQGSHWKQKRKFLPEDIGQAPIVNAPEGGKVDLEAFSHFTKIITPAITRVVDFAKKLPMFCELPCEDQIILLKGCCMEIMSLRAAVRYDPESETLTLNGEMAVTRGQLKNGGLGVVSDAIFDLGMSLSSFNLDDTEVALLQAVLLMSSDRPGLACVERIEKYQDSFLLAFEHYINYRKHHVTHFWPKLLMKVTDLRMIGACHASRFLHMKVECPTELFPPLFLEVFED

Structure (SMILES) | activity change % (negative = inhibition)
Nc1ccc(S(N)(=O)=O)cc1 | -5.21% (inactive)
Cc1cc(O)c2c(c1)C(=O)c1cc(O)cc(O)c1C2=O | -22% (inactive)
CCc1nc(N)nc(N)c1-c1ccc(Cl)cc1 | 6.74% (inactive) and -7.45% (inactive)
CN(C)c1ccc2nc3ccc(=[N+](C)C)cc-3sc2c1 | 20.5% (inactive)
COC(=O)[C@H](Cc1ccccc1)NC(=O)[C@@H](N)CC(=O)O (H-Asp-Phe-OMe) | 6.56% (inactive) and 1.22% (inactive)
CCCc1cc(=O)[nH]c(=S)[nH]1 | 8.46% (inactive)
c1ccc2[nH]c(-c3cscn3)nc2c1 | -27.5% (inactive)
CCN(CC)C(=S)SSC(=S)N(CC)CC | -7.17% (inactive)
Nc1nc(Cl)nc2c1ncn2[C@H]1C[C@H](O)[C@@H](CO)O1 | -1.32% (inactive)
Cc1ccc(C)c(OCCCC(C)(C)C(=O)O)c1 | -13.4% (inactive) and -13.2% (inactive)
COc1c2occc2cc2ccc(=O)oc12 | 4.14% (inactive) and -14.9% (inactive)
NS(=O)(=O)c1cc(C(=O)O)c(NCc2ccco2)cc1Cl | -7.01% (inactive) and -13.6% (inactive)
CCCCC(CC)COC(=O)C(C#N)=C(c1ccccc1)c1ccccc1 (configuration not stated) | -9.58% (inactive)

biological target: Voltage-gated inwardly rectifying potassium channel KCNH2 (Homo sapiens) (UniProt Q12809); assay: qHTS Assay for Small Molecule Inhibitors of the Human hERG Channel Activity (AID 588834); conditions: U2OS BacMam hERG, FluxOR thallium flux fluorescence; series mostly up to 46.1 µM; activity change, negative = inhibition: at the top concentration;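 also: lower thallium flux fluorescence means stronger hERG block; nearly all actives have a fitted effect of over 50% in size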; also: potency is read from the fitted curve at half-maximal effect; as to activity change, negative = inhibition: top concentration of the series differs between compounds
Summary of the method: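 Thallium serves as surrogate for K+ influx through BacMam-delivered hERG in U2OS cells. Compounds are added for about 10 minutes after dye loading; stimulation buffer then starts flux, monitored kinetically on FDSS.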

Chain of Voltage-gated inwardly rectifying potassium channel KCNH2 (Homo sapiens) (Q12809 whole entry, looked up): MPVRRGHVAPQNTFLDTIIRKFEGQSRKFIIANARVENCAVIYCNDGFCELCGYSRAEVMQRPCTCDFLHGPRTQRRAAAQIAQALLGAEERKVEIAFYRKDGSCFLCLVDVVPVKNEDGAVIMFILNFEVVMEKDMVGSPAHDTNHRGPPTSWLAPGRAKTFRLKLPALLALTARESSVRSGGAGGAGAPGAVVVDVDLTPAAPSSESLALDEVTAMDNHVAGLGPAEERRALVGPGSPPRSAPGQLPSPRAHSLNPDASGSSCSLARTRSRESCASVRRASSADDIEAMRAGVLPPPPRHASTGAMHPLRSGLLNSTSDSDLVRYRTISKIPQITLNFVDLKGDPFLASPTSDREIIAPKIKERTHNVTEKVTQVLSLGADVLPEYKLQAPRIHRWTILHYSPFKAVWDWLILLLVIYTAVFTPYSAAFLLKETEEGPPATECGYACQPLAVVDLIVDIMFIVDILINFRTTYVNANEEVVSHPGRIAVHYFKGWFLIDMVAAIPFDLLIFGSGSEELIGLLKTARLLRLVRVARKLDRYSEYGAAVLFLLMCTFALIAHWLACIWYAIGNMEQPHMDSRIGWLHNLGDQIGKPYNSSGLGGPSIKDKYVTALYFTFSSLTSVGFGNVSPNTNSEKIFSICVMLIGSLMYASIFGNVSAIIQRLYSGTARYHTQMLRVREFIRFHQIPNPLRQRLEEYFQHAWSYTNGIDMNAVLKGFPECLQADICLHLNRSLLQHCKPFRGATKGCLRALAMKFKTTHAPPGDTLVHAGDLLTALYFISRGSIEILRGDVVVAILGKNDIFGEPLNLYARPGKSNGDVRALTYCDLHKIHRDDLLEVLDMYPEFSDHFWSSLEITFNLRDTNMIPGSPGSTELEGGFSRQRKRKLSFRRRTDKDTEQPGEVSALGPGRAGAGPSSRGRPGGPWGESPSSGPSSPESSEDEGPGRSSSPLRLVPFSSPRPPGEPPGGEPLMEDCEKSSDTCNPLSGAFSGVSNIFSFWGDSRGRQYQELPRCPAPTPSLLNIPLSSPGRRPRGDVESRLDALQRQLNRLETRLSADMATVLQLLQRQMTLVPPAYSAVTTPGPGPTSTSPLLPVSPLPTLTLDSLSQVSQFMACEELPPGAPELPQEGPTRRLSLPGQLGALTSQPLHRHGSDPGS

Structure (SMILES) | activity change, negative = inhibition | Potency
Cc1cccc(C#Cc2ccccc2)n1 | 0.809% (inactive) | –
N[C@@H](Cc1cc(I)c(Oc2cc(I)c(O)c(I)c2)c(I)c1)C(=O)O | -12.4% (inactive) | –
CC(C)CC(=O)N[C@H](C(=O)N[C@H](C(=O)N[C@@H](CC(C)C)[C@@H](O)CC(=O)N[C@@H](C)C(=O)N[C@@H](CC(C)C)[C@@H](O)CC(=O)O)C(C)C)C(C)C (Isovaleryl-VV[Sta]A[Sta]-OH) | 8.29% (inactive) | –
CS(=O)(=O)OCCCCOS(C)(=O)=O | – | inactive
O=C(c1ccccc1)c1ccc2n1CCC2C(=O)O (configuration not stated) | – | inactive
CC1(C)C(=O)N(CCN2CCC(C(=O)c3ccc(F)cc3)CC2)c2ccccc21 | – | 0.891 µM (active)
CCc1nc(N)nc(N)c1-c1ccc(Cl)cc1 | – | 39.8 µM (active) and inactive
Clc1ccc(C(Cn2ccnc2)OCc2c(Cl)cccc2Cl)c(Cl)c1 (configuration not stated) | – | 7.94 µM (active)
Nc1nc(OCc2ccccc2)c2[nH]cnc2n1 | -10.8% (inactive) | –
COc1cc(OC)c(C(=O)CCCN2CCCC2)c(OC)c1 | 6.04% [at 20.6 µM] (inactive) | –
CNC[C@H](O)c1ccc(O)c(O)c1 | – | inactive
O=C1NC(=O)C(c2ccccc2[N+](=O)[O-])=C1Nc1ccc(O)c(Cl)c1 | -4.13% (inactive) | –
CN(C)c1ccc2nc3ccc(=[N+](C)C)cc-3sc2c1 | – | inactive
COC(=O)[C@H](Cc1ccccc1)NC(=O)[C@@H](N)CC(=O)O (H-Asp-Phe-OMe) | – | inactive
CC(C)C[C@H](NC(=O)[C@H](Cc1ccccc1)NC(=O)c1cnccn1)B(O)O | – | inactive
NC(=NCc1ccccc1)NC(=O)c1nc(Cl)c(N)nc1N | – | 5.62 µM (active)
CCCc1cc(=O)[nH]c(=S)[nH]1 | – | inactive
c1ccc2[nH]c(-c3cscn3)nc2c1 | -11.7% [at 92.2 µM] (inactive) | –
CC1(C)NC(=O)N(c2ccc([N+](=O)[O-])c(C(F)(F)F)c2)C1=O | – | inactive
Nc1nc(Cl)nc2c1ncn2[C@H]1C[C@H](O)[C@@H](CO)O1 | 4.13% (inactive) | –
Cc1ccc(C)c(OCCCC(C)(C)C(=O)O)c1 | – | inactive
O=c1ccc2ccc(O)c(O)c2o1 | 0.627% (inactive) | –
O=c1c(O)c(-c2ccc(O)cc2O)oc2cc(O)cc(O)c12 | – | 3.16 µM (active)
CCOC(=O)C1=C[C@@H](OC(CC)CC)[C@H](NC(C)=O)[C@@H](N)C1 | -15.8% (inactive) | –
COc1c2occc2cc2ccc(=O)oc12 | – | inactive
CCCCC(CC)COC(=O)C(C#N)=C(c1ccccc1)c1ccccc1 (configuration not stated) | -2.44% (inactive) | –
Cc1cccc(CN2CCN(C(c3ccccc3)c3ccc(Cl)cc3)CC2)c1 (configuration not stated) | – | 1.26 µM (active)
O=c1cc(N2CCOCC2)oc2c(-c3ccccc3)cccc12 | -7.91% (inactive) | –

From PubChem BioAssay (NCATS)
